Most compounds without a hit are left out; they make up all but 8.5% or so of the library.
FBPA coupling cs: inhibits coupling enzyme system, counter-screen for aldolase hits. 0.67% of 290,000 active. coupling enzyme system counterscreen, AmpLite Red fluorescence. activity change, negative = inhibition, % at 58.2 µM, hits read low. AID 2472; in the data active = activity change below about -30%
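Compounds tested against the coupling enzymes alone at 57.5 uM final; readout was AmpLite Red fluorescence (525/598 nm) after 20 min at RT.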
ALDH1A1 block: ALDH1A1 (human) enzyme inhibition. P00352. 7.3% of 220,000 active. Potency, µM (titrated, usually from 75.3 µM), for inactives: at the top dose activity, negative = inhibition, hits mostly inhibitors. Purified ALDH1A1, NADH fluorescence, propionaldehyde substrate;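 note: potency is the fitted concentration of half-maximal effect; plate controls were no enzyme wells and a reference inhibitor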
KDM4E inh: JMJD2E (human) inhibition; B2RXH2; JMJD2E catalytic domain, FDH-coupled NADH fluorescence (FDH is formaldehyde dehydrogenase); Potency, µM (series often up to 57.1 µM), for inactives: at the top dose activity change, negative = inhibition, hits mostly inhibitors; 1.6% of 230,000 active; AID 2147;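 note: potency is the fitted concentration of half-maximal effect; 0% = wells with enzyme and -100% = buffer wells without enzyme; nearly all actives have a fitted effect of over 50% in size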
Target sequence (B2RXH2 1-337 limits assumed): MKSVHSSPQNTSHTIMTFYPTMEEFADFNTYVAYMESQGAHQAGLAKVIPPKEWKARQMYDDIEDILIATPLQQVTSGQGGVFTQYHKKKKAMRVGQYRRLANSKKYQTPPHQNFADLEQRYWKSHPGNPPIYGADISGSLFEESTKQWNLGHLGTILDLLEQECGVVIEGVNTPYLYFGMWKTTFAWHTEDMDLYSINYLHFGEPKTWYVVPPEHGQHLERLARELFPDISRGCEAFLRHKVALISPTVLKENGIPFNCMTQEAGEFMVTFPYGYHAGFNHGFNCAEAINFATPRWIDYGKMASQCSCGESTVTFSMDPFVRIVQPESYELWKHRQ
RGS12 GoLoco inh: blocks human Gai1 binding to RGS12 GoLoco peptide, red readout | Potency, µM (top dose mostly 61.6 µM), for inactives: at the top dose activity, negative = inhibition, usual class: inhibitors | P63096 | 0.44% of 230,000 active | Gai1:RGS12 GoLoco peptide FP, rhodamine, 10 min; active = well fitted inhibition curve with a large enough effect, not every such curve was filed as active; inactive = no such curve, though single readings can be large or run the other way; note: potency is the fitted concentration of half-maximal effect; nearly all actives have a fitted effect of over 30% in size
NPSR antag: antagonists of human neuropeptide S receptor cAMP signaling; Q6W5P4; CHO-NPSR cells, cAMP TR-FRET, antagonist mode; Potency, µM (top dose mostly 38.3 µM), without a hit: top-dose activity change, negative = inhibition, hits mostly inhibitors; 1% of 220,000 active; active = well fitted curve in the direction sought with a large enough effect; inconclusive = small, poorly fitted or top-dose-only effect, or another doubt; inactive = no such curve, though single readings can be large; an effect the other way counts as inactive or inconclusive; note: potency is the fitted concentration of half-maximal effect; nearly all actives have a fitted effect of over 50% in size
Target sequence (Q6W5P4 whole entry, looked up): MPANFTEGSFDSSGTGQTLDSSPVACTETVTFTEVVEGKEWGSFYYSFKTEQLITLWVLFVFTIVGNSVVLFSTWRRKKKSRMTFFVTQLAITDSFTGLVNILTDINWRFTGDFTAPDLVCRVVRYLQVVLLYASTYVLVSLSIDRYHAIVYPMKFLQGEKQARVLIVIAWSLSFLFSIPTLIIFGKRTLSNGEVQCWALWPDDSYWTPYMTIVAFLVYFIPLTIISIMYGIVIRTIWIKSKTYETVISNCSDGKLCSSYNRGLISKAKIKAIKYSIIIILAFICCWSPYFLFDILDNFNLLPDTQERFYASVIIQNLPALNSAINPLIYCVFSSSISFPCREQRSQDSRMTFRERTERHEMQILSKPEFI
Sfp PPTase inh: inhibitors of Bacillus subtilis Sfp phosphopantetheinyl transferase; Q9F4F7; Biochemical Sfp PPTase activity, qHTS; Potency, µM, without a hit: largest response in the series, negative = inhibition, actives largely listed as inhibitors; 3.5% of 310,000 active; AID 1490; active = well fitted curve in the direction sought with a large enough effect; inconclusive = small, poorly fitted or top-dose-only effect, or another doubt; inactive = no such curve, though single readings can be large; an effect the other way counts as inactive or inconclusive;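 note: the enzyme is Sfp with the accession as filed and its product quenches rhodamine fluorescence; potency is the fitted concentration of half-maximal effect; 0% = enzyme reaction without inhibitor and -100% = no enzyme wells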
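Buffer: 50 mM Hepes-Na pH 7.6, 10 mM MgCl2, 0.01% Nonidet P-40, 0.01% BSA. Enzyme 15 nM, pre-exposed to compound 15 min; substrates then added and fluorescence change tracked over 30 min.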
Starred values were filed as active, the others as inactive; ? = inconclusive; · = no result shown; ! = repeats disagree; [ ] = remark or other dose. Unless noted, calls come from the whole dose curve; as a rule, active = well fitted inhibition curve with a large enough effect (not every such curve was filed as active); inconclusive = small, poorly fitted or top-dose-only effect, or another doubt; inactive = no such curve, though single readings can be large or run the other way. Unless noted, % is set by controls: 0 for no effect and ±100 for the full control effect.

SMILES | FBPA coupling cs | ALDH1A1 block | KDM4E inh | RGS12 GoLoco inh | NPSR antag | Sfp PPTase inh
N#CC(c1ccc(O)cc1)N1CCCCC1 (stereo unspecified) | -10.1 | 4.47µM* | -9.2% | -88.2% | 0.7%[46.1 µM] | -0.1%
N#CC(=Cc1ccc(O)c(O)c1)C(N)=S | · | 0.794µM* | 8.91µM* | 27.8% | ? | ·
CC(C)N1CCN(Cc2ccccc2C(F)(F)F)CC1CCO (stereo unspecified) | -0.1 | 7.6% | 2.6% | 13.1% | 8.1% | 22.3%
[N-]=[N+]=NCC(=O)c1c[nH]c(=O)[nH]c1=O | · | -5.6%[13.5 µM] | · | 1.5%[14.2 µM] | · | ·
CCc1ccccc1N1C(=O)CC(=O)NC1=O | -1.0 | -5.7% | -22.0% | -3.3% | 5.9% | -16.6%
CCCc1nnc(NC(=O)CCC(=O)N2CCN(CCOC(c3ccccc3)c3ccccc3)CC2)s1 | 0.4 | ? | 6.8% | 3.4% | -14.4% | 6.7%
O=C(OCCCCN1C(=O)c2ccccc2C1=O)c1ccc(Br)o1 | -0.1 | ? | 1.0% | -6.5% | ? | 14.6%
Cc1cc(C=C2C(=O)N(C)C(=S)N(C)C2=O)c(C)n1C1CCCC1 | -2.9 | 22.4µM* | -4.2% | 67.8% | ? | 56.2µM*
O=C(OCC(=O)c1ccc([N+](=O)[O-])cc1)/C(=C/c1ccc(Cl)cc1)NC(=O)c1ccccc1 | -0.8 | 7.94µM* | -9.9% | -12.2% | -9.0% | ?
Cn1cc2c([N+](=O)[O-])cc([N+](=O)[O-])cc2n1 | -0.7 | ? | -2.6% | -6.3% | 12.7% | 3.8%
Cc1cccc(C2=NCC(=O)N(CC(=O)NCc3ccco3)c3sc4c(c32)CCCC4)c1 | -8.6 | 20µM* | -2.3% | 35.9% | ? | 22.4µM*
CN1C(=O)NC(=O)/C(=C\c2ccc([N+](=O)[O-])o2)C1=O | -19.0 | ? | ? | 23.8% | -11.5% | 39.8µM*
C/C=C/C/C=C/CCC(=O)[C@H]1O[C@H]1C(N)=O | · | ? | · | 0.8% | · | 6.7%
CC1CCCC(C2(O)C(=O)Nc3ccccc32)C1=O (stereo unspecified) | 2.7 | -0.5% | -19.6% | 14.1µM* | -0.7%[46.1 µM] | -11.9%
CCCCCC[C@H]1C(=O)O[C@H](C)[C@H](NC(=O)c2cccc(NC=O)c2O)C(=O)O[C@@H](C)[C@@H]1OC(=O)CC(C)C | 15.8 | ? | ? | 5.5% | · | 10.3%
CC(C)CC(=O)C[C@H](O)C(Cl)(Cl)Cl | · | 8.2%[13.5 µM] | · | -2.7%[14.2 µM] | · | ·
COc1cc2ccccc2c2cc([N+](=O)[O-])oc12 | · | -6.3%[13.5 µM] | · | -2.3%[14.2 µM] | · | ·
FC(F)(F)c1ccccc1CN1CCN(Cc2ccccc2)CC1 | 0.6 | 20µM* | ? | 5.3% | -4.1%[46.1 µM] | ?
Cc1ccc(N2C(=O)NC(=O)C3(Cc4ccccc4N4CCN(c5ccccc5)CC43)C2=O)cc1 (stereo unspecified) | -3.0 | 22.4µM* | -6.1% | · | -5.2%[46.1 µM] | -12.2%
O=C(O)/C=C\c1ccc[c]([Sb])c1 | · | 8.2%[13.5 µM] | · | -0.1%[14.2 µM] | · | ·
CNC(C)[C@H](O)c1ccccc1 (stereo partly specified) | -0.8 | 7.0% | 3.8% | 1.6% | · | 0.4%
CCOC(=O)N1CCN(C(=O)c2ccc3c(=O)n(CCC4=CCCCC4)c(=S)[nH]c3c2)CC1 | 3.8 | 7.94µM* | 0.3% | 3.4% | ? | -2.8%
O=C1NC(=O)C(=Cc2ccc(-c3ccccc3[N+](=O)[O-])o2)C(=O)N1 | 0.8 | · | 20µM* | 7.3% | ? | 22.4µM*
COc1ccccc1CN1CCN(Cc2ccc(Cl)cc2)CC1 | -0.6 | ? | 20µM* | -1.9% | -26.7% | 79.4µM*
CC(n1cc(C[C@H](N)C(=O)O)c2ccccc21)n1cc(C[C@H](N)C(=O)O)c2ccccc21 | · | ? | · | 19.1% | · | 28.2µM*
SMILES | FBPA coupling cs | ALDH1A1 block | KDM4E inh | RGS12 GoLoco inh | NPSR antag | Sfp PPTase inh
CCOc1ccccc1N1CCN(Cc2cccc(OC)c2OC)CC1 | -41.1* | ? | ? | -21.4% | -8.5%[46.1 µM] | -1.4%
COc1ccc2[nH]c(C)c(CCNCc3cc(OC)c(OC)c(OC)c3)c2c1 | -11.7 | ? | ? | -27.9% | 3.9% | 44.7µM*
CC(C)(C)c1cc(C=C(C#N)C#N)cc(C(C)(C)C)c1O | · | 8.91µM*! | 19.0% | 9.8% | ? | 56.2µM*
N#Cc1c(/N=C/C2C(=O)NC(=S)NC2=O)sc2c1CCCC2 | -10.0 | 22.4µM* | ? | 43.6% | -4.1% | 22.4µM*
CN1C(=O)NC(=O)/C(=C/c2ccc([N+](=O)[O-])o2)C1=O | -10.3 | ? | ? | -23.7% | 26.9% | 17.8µM*
CN1C(=O)CCS(=O)(=O)[C@@H]1c1ccc(Cl)cc1 | -0.3 | 0.6%[20.9 µM] | -0.1%[25.5 µM] | 2.2%[21.6 µM] | · | 14.2%
CCC/C=C/C=C/C(=O)OC1/C(=C/C(=O)OC)CC2CC(C(C)O)OC(=O)CC(O)CC3CC(OC(C)=O)C(C)(C)C(O)(CC4C/C(=C/C(=O)OC)CC(/C=C\C(C)(C)C1(O)O2)O4)O3 (stereo unspecified) | · | · | · | · | · | 10.2%
CC1C(=O)OC2C1CC[C@@]1(C)C=CC(=O)[C@@]3(C)O[C@@]213 (stereo partly specified) | 4.2 | 4.3% | 4.2% | 6.7% | · | 5.7%
N[C@H](CCCP(=O)(O)O)C(=O)O | -1.8 | -2.0% | ? | 0.4% | · | 16.5%
COC(=O)[C@H]1C(=O)[C@H](C(=O)OC)[C@@H]2CC[C@H]1N2C | · | -0.4%[13.5 µM] | · | 5.4%[14.2 µM] | · | ·
NS(=O)(=O)c1ccc(-c2ccc([As](=O)(O)O)cc2)cc1 | · | 4.1%[13.5 µM] | · | 5.5%[14.2 µM] | · | ·
O=NN1CCCC1c1cccnc1 (stereo unspecified) | · | ? | · | -3.8% | · | 25.9%
CO[C@H]1[C@H](O)[C@H](O[C@@H]2[C@H](Oc3cccc4c(O)c5c(=O)oc6ccc(C)c7c(=O)oc(c34)c5c67)O[C@@H](C)[C@H](O)[C@H]2O)O[C@@H](C)[C@@H]1O | · | -11.6%[13.5 µM] | · | 0.5%[14.2 µM] | · | ·
O=[N+]([O-])C(Br)(CO)CO | · | · | · | 2.9% | · | 8.91µM*
O=Cc1c(C(=O)O)n(Cc2ccc(Cl)cc2)c2ccccc12 | 14.2 | 12.6µM* | ? | 157.7% | -3.1% | -16.6%
CCCCCc1cc(O)cc(O)c1 | · | 7.4% | · | 31.4% | · | ·
